Laboratory results published in PubChem BioAssay.
Calls of active or inactive are those of the source.

Assays:
[1] = tested on: Plasmodium falciparum Sir2 (PF13_0152, Sir2A); assay: pfSir2 binders on small-molecule microarrays, primary screen, biochemical, small-molecule microarray, 635 nm fluorescence (AID 1098); conditions: small-molecule microarray binding, fluorescence 635 nm; higher = more signal;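 also: score merges spot fluorescence intensity with its signal-to-noise ratio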
[2] = small-molecule microarray binders of probe aDKK1, primary screen, biochemical, biotinylated probe, 635/667 nm fluorescence (AID 1099); conditions: higher = more signal;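 also: score merges 667nm spot fluorescence with signal to noise across triplicate slides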
[3] = small-molecule microarray binders of probe aCHRDL2, primary screen, biochemical, biotinylated probe, 635/667 nm fluorescence (AID 1100); conditions: higher = more signal
[4] = splicing luciferase reporter signal modulators, primary screen, spliceosome inhibition project, cell-based, HEK293, splice +/- reporter (AID 1101); conditions: luminescence, 24 h, higher = more signal, called active from +8 up or from −8 down;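 also: HEK293 cells carrying a splicing-competent luciferase reporter gene; test concentration not given here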
[5] = biological target: Fibroblast growth factor 10 (Homo sapiens) (UniProt O15520); assay: FGF10 binders on small-molecule microarrays, primary screen, biochemical, small-molecule microarray, 635 nm fluorescence (AID 1102); conditions: FGF10 binding, fluorescence 635 nm, higher = more signal
Chain of Fibroblast growth factor 10 (Homo sapiens) (O15520 whole entry, looked up): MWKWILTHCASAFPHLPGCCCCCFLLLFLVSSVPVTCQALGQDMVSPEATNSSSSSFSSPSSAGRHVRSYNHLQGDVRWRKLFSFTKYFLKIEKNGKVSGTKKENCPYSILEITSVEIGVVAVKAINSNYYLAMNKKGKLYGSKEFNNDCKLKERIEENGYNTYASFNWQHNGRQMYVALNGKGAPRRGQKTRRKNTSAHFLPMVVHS

[6] = tested on: glycogen synthase kinase-3 (GSK3A per assay name; protocol says GSK3B); assay: GSK3 binders on small-molecule microarrays, primary screen, biochemical, small-molecule microarray, 635 nm fluorescence, GSK3A (AID 1103); conditions: small-molecule microarray binding, fluorescence 635 nm; higher = more signal; also: the record names both GSK3A and GSK3B
[7] = biological target: Epidermal growth factor receptor (Homo sapiens) (UniProt P00533); assay: EGFR binders on small-molecule microarrays, primary screen, biochemical, small-molecule microarray, 635 nm fluorescence (AID 1104); conditions: EGFR binding, higher = more signal;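 also: score merges 667 nm emission intensity with spot signal to noise over triplicate slides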
Chain of Epidermal growth factor receptor (Homo sapiens) (P00533 whole entry, looked up): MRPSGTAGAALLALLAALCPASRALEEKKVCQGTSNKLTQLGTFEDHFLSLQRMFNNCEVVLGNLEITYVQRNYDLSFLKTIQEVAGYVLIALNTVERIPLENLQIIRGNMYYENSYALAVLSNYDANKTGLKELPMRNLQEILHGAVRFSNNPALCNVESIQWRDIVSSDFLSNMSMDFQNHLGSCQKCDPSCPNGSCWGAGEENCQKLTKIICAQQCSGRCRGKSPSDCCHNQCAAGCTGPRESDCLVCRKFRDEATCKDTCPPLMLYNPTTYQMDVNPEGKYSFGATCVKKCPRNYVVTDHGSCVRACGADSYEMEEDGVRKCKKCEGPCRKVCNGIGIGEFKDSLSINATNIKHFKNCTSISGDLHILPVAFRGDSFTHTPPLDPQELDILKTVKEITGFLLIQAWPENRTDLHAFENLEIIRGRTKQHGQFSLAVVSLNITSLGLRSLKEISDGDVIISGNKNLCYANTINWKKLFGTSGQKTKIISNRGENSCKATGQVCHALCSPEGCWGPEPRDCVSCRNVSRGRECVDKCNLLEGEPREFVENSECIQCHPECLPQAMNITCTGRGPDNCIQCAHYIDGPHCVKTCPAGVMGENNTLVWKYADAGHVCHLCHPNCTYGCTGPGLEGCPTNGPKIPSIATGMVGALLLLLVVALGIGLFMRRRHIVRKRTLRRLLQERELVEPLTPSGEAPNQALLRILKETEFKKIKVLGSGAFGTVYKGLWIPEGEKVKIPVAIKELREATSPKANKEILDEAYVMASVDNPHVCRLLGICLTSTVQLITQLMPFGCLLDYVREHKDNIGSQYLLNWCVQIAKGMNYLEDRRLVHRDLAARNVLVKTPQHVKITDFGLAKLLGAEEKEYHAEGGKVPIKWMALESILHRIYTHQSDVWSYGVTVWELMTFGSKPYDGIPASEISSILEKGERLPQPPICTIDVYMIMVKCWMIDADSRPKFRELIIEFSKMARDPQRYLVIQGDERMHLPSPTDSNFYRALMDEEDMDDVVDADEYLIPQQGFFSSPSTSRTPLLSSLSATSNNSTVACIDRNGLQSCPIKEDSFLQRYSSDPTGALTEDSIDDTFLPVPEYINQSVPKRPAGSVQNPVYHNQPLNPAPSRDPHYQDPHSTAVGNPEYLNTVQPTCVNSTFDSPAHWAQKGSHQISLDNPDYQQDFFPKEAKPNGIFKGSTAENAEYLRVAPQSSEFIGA

[8] = biological target: Follistatin-related protein 3 (Homo sapiens) (UniProt O95633); assay: FSTL3 binders on small-molecule microarrays, primary screen, biochemical, small-molecule microarray, 635 nm fluorescence (AID 1105); conditions: FSTL3 binding, higher = more signal;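 also: score merges emission near 667 nm and signal to noise per printed spot across three slides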
Chain of Follistatin-related protein 3 (Homo sapiens) (O95633 whole entry, looked up): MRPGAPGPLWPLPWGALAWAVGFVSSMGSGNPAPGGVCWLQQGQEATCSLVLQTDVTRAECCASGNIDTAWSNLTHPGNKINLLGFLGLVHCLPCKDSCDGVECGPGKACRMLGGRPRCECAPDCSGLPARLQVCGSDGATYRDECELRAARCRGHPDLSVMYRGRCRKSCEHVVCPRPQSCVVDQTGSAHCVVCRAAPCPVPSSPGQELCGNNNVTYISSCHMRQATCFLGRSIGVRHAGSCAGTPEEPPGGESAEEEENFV

[9] = biological target: Dickkopf-related protein 1 (Homo sapiens) (UniProt O94907); assay: DKK1 binders on small-molecule microarrays, primary screen, biochemical, small-molecule microarray, 635 nm fluorescence scan (AID 1106); conditions: DKK1 binding, higher = more signal;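 also: score merges emission near 667 nm with signal to noise over three replicate slides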
Chain of Dickkopf-related protein 1 (Homo sapiens) (O94907 whole entry, looked up): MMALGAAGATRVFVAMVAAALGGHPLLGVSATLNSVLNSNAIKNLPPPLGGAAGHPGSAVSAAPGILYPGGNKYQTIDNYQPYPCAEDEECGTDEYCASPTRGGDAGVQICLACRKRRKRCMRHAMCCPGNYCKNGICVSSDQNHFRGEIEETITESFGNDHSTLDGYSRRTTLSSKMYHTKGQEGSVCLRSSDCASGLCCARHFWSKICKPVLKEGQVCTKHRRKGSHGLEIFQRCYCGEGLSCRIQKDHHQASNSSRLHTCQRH

[10] = tested on: Inhibin beta A chain (activin A); assay: INHBA (activin A) binders on microarrays, primary screen, biochemical, small-molecule microarray, 635 nm fluorescence scan (AID 1107); conditions: small-molecule microarray binding, higher = more signal;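 also: mouse activin A protein probed at 4.33 µg/mL on printed slides; score merges bound-protein fluorescence near 667 nm with spot signal-to-noise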
[11] = tested on: Human papillomavirus type 1a protein E7 (residues 44-93); assay: HPV1a E7 fragment binders on microarrays, primary screen, biochemical, small-molecule microarray, residues 44-93, 635 nm fluorescence (AID 1108); conditions: small-molecule microarray binding, fluorescence 635 nm; higher = more signal;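 also: E7 fragment applied at 1 µg/mL in TBST for 1 h at 4 C; score combines spot fluorescence with its signal to noise ratio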
[12] = modulators of HCV replicon luciferase signal, primary screen, HCV replication inhibitor project, Huh7 cells, luciferase reporter (AID 1109); conditions: 48 h, higher = more signal;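 also: huh7 hepatoma cells harbouring a luciferase neomycin HCV replicon reporter; luciferase luminescence as measure of HCV replicon replication; test concentration not given here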
[13] = biological target: Left-right determination factor 2 (Homo sapiens) (UniProt O00292); assay: LEFTY2 binders on small-molecule microarrays, primary screen, biochemical, small-molecule microarray, 635 nm fluorescence scan (AID 1110); conditions: LEFTY2 binding, higher = more signal
Chain of Left-right determination factor 2 (Homo sapiens) (O00292 whole entry, looked up): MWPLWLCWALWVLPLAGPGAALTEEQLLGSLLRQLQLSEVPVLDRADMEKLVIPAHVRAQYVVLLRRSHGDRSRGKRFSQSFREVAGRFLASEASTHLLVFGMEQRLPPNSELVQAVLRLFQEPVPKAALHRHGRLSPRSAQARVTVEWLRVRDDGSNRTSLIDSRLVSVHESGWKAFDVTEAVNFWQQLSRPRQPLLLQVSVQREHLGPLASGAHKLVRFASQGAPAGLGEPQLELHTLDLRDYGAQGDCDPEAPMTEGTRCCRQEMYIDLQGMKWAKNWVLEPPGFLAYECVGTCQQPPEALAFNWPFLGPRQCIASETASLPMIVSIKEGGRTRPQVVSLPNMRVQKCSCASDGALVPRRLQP

[14] = biological target: Calmodulin-1 (Homo sapiens) (UniProt P0DP23); assay: CALM1 binders on microarrays, EGTA buffer, profiling panel, biochemical, small-molecule microarray, Cy5-labelled CALM1 (AID 1111); conditions: Cy5-CALM1 binding fluorescence, higher = more signal;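 also: labelled calmodulin applied in Tris saline Tween buffer holding calcium plus EGTA and DTT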
[15] = biological target: Calmodulin-1 (Homo sapiens) (UniProt P0DP23); assay: calcium-bound CALM1 binders on microarrays, profiling panel, artefact control for SMM control-protein annotation, biochemical, small-molecule microarray, Cy5-labelled CALM1, plus calcium (AID 1112); conditions: Cy5-CALM1 binding fluorescence, higher = more signal;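 also: score merges spot fluorescence with signal to noise from triplicate slides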
[16] = small-molecule microarray binders of probe aWnt5a, primary screen, biochemical, biotinylated probe, 635/667 nm fluorescence (AID 1113); conditions: higher = more signal;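 also: score merges 667 nm fluorescence intensity with signal-to-noise per printed feature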
[17] = small-molecule microarray binders of probe aShh, primary screen, biochemical, biotinylated probe, 635/667 nm fluorescence (AID 1114); conditions: higher = more signal;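 also: probe is biotin-labelled aShh protein from a stem cell growth factor screen; measures binding of labelled protein to compounds printed on the slide; score merges feature fluorescence at 667 nm with signal-to-noise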
[18] = small-molecule microarray binders of probe aNog, primary screen, biochemical, biotinylated probe, 635/667 nm fluorescence (AID 1115); conditions: higher = more signal;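 also: probe is biotinylated aNog protein used at 0.15 µg/mL for 1 h at 4 C; z-score combines 667 nm fluorescence of each spot with its signal to noise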
[19] = biological target: Torsin-1A-interacting protein 1 (Homo sapiens) (UniProt Q5JTV8); assay: LAP1 binders from COS7 cell lysate, primary screen, small-molecule microarray, 635/667 nm fluorescence (AID 1116); conditions: COS7-hLAP1 lysate binding, 635 nm fluorescence, higher = more signal
Chain of Torsin-1A-interacting protein 1 (Homo sapiens) (Q5JTV8 whole entry, looked up): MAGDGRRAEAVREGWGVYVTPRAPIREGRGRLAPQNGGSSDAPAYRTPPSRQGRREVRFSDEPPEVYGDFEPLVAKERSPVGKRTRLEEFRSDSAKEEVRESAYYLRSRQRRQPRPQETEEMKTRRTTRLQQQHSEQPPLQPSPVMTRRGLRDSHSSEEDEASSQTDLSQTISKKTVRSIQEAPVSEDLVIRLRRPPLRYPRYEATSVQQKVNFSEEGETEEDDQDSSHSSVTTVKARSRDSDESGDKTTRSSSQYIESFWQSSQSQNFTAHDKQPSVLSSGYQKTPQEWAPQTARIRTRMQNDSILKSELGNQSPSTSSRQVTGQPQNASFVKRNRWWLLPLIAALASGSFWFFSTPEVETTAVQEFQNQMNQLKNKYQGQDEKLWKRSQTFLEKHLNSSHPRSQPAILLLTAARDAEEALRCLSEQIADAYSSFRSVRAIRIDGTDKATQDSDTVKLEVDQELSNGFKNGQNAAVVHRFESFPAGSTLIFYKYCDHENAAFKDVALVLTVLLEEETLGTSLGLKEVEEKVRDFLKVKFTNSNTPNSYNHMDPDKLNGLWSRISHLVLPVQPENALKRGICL

[20] = biological target: Alpha-bungarotoxin (Bungarus multicinctus) (UniProt P60615); assay: alpha-bungarotoxin binders on microarray, profiling panel, artefact control for SMM control protein annotation, biochemical, small-molecule microarray, Alexa647 label, 635/667 nm fluorescence (AID 1117); conditions: alpha-BTX-A647 binding fluorescence, higher = more signal
Chain of Alpha-bungarotoxin (Bungarus multicinctus) (P60615 whole entry, looked up): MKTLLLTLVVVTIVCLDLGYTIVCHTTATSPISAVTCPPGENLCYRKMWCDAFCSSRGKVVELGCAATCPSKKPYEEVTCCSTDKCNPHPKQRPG

Compound	composite z-score [1]	composite z-score [2]	composite z-score [3]	z-score [4]	composite z-score [5]	composite z-score [6]	composite z-score [7]	composite z-score [8]	composite z-score [9]	composite z-score [10]	composite z-score [11]	z-score [12]	composite z-score [13]	composite z-score [14]	composite z-score [15]	composite z-score [16]	composite z-score [17]	composite z-score [18]	composite z-score [19]	composite z-score [20]
C=CCC(OC(C)=O)[C@@H]1[C@@H](N(Cc2cc3ccccc3o2)C(=O)Cc2ccc(OC)cc2)c2cc(OCCCO)ccc2N1C(=O)Cc1ccc2ccccc2c1 (stereo not given in full)	-0.542	-0.217	0.689	-0.475 (inactive)	-0.448	-1.52	-0.227	-0.471	-0.62	0.806	-0.687	-0.739	-0.487	-0.197	0.191	-0.0704	0.0815	-0.0642	0.475	0.615
COc1ccc(C#Cc2ccc3c(c2)[C@]2(C(=O)N3)[C@H](C(=O)Nc3nc4ccccc4s3)[C@H]3C(=O)O[C@H](c4ccccc4)[C@H](c4ccccc4)N3[C@@H]2c2ccc(OCCO)cc2)cc1	0.937	0.72	0.766	-0.126 (inactive)	1.17	1.3	0.209	1.13	0.629	-0.37	0.801	-2.03	0.651	2.19	0.915	0.0377	0.337	0.302	2.08	1.75
CN1C(=O)C2C=CC(C(O)c3ccc(-c4ccccc4)s3)N(Nc3ccccc3)C2C1=O (stereo not given)	1.27	0.644	1.1	1.43 (inactive)	0.737	0.703	0.138	0.898	-0.0947	1.23	0.965	-0.593	0.0874	1.41	0.186	-0.0103	0.296	1.49	1.07	2
COCCOC(=O)N1C(=O)[C@@]2(c3cc(C#CC4(O)CCCCCC4)ccc31)[C@H](c1ccc(OCCO)cc1)N1[C@H](c3ccccc3)[C@H](c3ccccc3)OC(=O)[C@H]1[C@@H]2C(=O)N1CCCCCCC1	1.74	1.63	0.965	-1.55 (inactive)	1.35	1.32	0.825	1.51	0.988	1.74	1.41	-1.94	0.725	2.18	1.45	0.716	1.01	2.62	2.51	1.89
C=CC[C@]1(C(=O)OC)N=C(c2ccc(OCCCO)cc2)O[C@H]1c1ccccc1N=[N+]=[N-]	1.54	1.21	0.865	-1.4 (inactive)	1.25	1.31	1.19	1.37	1.26	0.826	1.06	0.452	0.786	0.592	-0.357	0.194	0.598	1.7	0.387	0.935
C=C(C(=O)CC[C@@H](OC(C)=O)c1cccc(OCCO)c1)C(C)C	1.24	-0.136	0.114	2.37 (inactive)	0.0186	-0.664	-0.649	-0.0718	-0.375	1.35	0.974	-3.23	-0.865	-0.35	-0.94	-0.0276	-0.223	-0.0863	0.847	0.221
COc1cc2c(cc1O)C(c1ccc(CN3CCCC3)cc1)N(Cc1ccc([N+](=O)[O-])o1)CC2 (stereo not given)	1.23	-0.276	-0.0934	0.982 (inactive)	0.116	-0.903	-0.0173	0.0429	-0.299	-0.289	-1.17	-1.05	0.313	0.383	0.958	-0.167	-0.193	0.0692	1.12	0.951
COCCOC(=O)N1C(=O)[C@@]2(c3cc(C#Cc4ccc(OC)cc4)ccc31)[C@H](c1ccc(OCCO)cc1)N1[C@H](c3ccccc3)[C@H](c3ccccc3)OC(=O)[C@H]1[C@@H]2C(=O)N1CCCCCCC1	1.7	2.22	1.36	-1.58 (inactive)	0.821	1.24	0.719	1.52	1.29	1.65	1.35	-0.891	0.954	2.27	1.21	0.777	2.23	3.67	3.66	1.99
COc1ccccc1CN1C(=O)c2ccccc2[C@@H](C(=O)NCCCN(C)C)[C@@H]1c1ccc(CO)cc1	1.31	0.503	-0.205	-0.0655 (inactive)	0.0373	-0.841	-0.127	-0.235	0.271	0.545	-1.09	-1.98	0.155	-0.388	-0.298	-0.0529	-0.0263	-0.337	0.55	0.256
COC(=O)c1ccc([C@H](NC(=O)c2ccccc2)[C@]2(C)C[C@H]2C2CCCCC2)cc1	0.135	0.343	1.24	0.736 (inactive)	0.225	0.0377	-0.133	0.4	-0.532	0.795	1.3	-1.61	-0.254	1.73	1.47	0.0805	0.315	1.68	0.462	1.09
C=CCC(OC(C)=O)[C@@H]1[C@@H](N(Cc2ccc(-c3cccc(C(F)(F)F)c3)o2)C(=O)c2cccc3ccccc23)c2cc(OCCCO)ccc2N1C(=O)c1ccc2ccccc2n1 (stereo not given in full)	0.765	-0.262	0.52	-1.29 (inactive)	0.0448	-0.684	-0.117	0.113	0.144	1.47	-0.193	0.66	-0.309	-0.484	-0.108	-0.0459	0.227	0.169	0.406	-0.482
